Laboratory results reported in the supplement of paper PMC7156485.
± gives the standard deviation of the averaged measurements.

tested on: HCC1569; assay: cell number relative to DMSO (% of DMSO); higher = more cells (less growth inhibition / toxicity); conditions: concentration: 10 µM; 24 h
Method in brief: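 For HCC1569 and TDF cells, compounds at 10 µM were applied for 24 h at 37 °C in triplicate in 384-well plates. Cells were fixed in 3.7% formaldehyde, stained for H1.0 and with DAPI, and imaged at ×10 over six fields per well. The endpoint, H1.0 nuclear intensity or cell number, is shown as percent of the plate control using the median of replicates. Positional effects were smoothed for HCC1569 only.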
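Also: TDF denotes transformed human dermal fibroblasts of mesenchymal origin.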

| Structure (SMILES) | cell number |
| --- | --- |
| Cl.FC(F)(F)c1cc(COC2CCCNC2c2ccccc2)cc(C(F)(F)F)c1 [L-733,060 hydrochloride] | 91.2 |
| CCCCCCCCCCCC=CCCCCC(=O)O [6(E)-Octadecenoic acid] | 100 |
| CCCCCC(O)C=CC1C(O)CC(=O)C1CCCCCCC(=O)O (stereo not given) [Prostaglandin E1] | 102 ± 2 |
| CC1(C)CC=C(c2cnc3ccccc3c2)c2cc(C(=O)Nc3ccc(C(=O)O)cc3)ccc21 | 99.8 |
| CC(C)=CCc1cc2c(cc1O)oc(=O)c1c3ccc(O)cc3oc21 | 106 |
| CCOC(=O)Nc1ccc(NCc2ccc(F)cc2)nc1N.O=C(O)C=CC(=O)O [Flupirtine maleate] | 97.3 |
| CN(C(Cc1ccc(OS(=O)(=O)c2cccc3cnccc23)cc1)C(=O)N1CCN(c2ccccc2)CC1)S(=O)(=O)c1cccc2cnccc12 (stereo not given) | 75.2 ± 17 |
| Nc1nc(=O)c2ncc(=O)[nH]c2[nH]1 [Isoxanthopterin] | 104 |
| CC(C)NCC(O)COc1ccc(CCOCC2CC2)cc1.Cl (stereo not given) [Betaxolol hydrochloride] | 102 |
| CC(=O)N[C@@H](CS)C(=O)O [N-Acetyl-L-Cysteine] | 98.1 |
| COc1ccc2c(c1)c(CC(=O)Nc1ccc(NC(C)=O)cc1)c(C)n2C(=O)c1ccc(Cl)cc1 [N-(4-acetamidophenyl)indomethacinamide] | 78.7 |
| CCOC(=O)C(C)(C)Oc1ccc(Cl)cc1 [Clofibrate] | 102 ± 2.9 |
| CS(=O)(=O)O.NC(=NC(=O)c1nc(Cl)c(N)nc1N)Nc1ccccc1 [Phenamil methanesulfonate] | 103 |
| Cc1ccc(S(=O)(=O)Cc2nc(-c3ccc(C(=O)NCc4cccnc4)cc3)oc2C)cc1 | 87 |
| Cc1nc2ccccn2c(=O)c1CCN1CCC(C(=O)c2ccc(F)cc2)CC1 [Pirenperone] | 99.5 |
| CCN(CC)Cc1ccc(C(=O)N(CCc2ccccc2OC)[C@@H]2CCNC2)cc1.Cl.Cl | 98.5 |
| CCCCCOC(=O)Nc1nc(=O)n(C2OC(C)C(O)C2O)cc1F (stereo not given) [Capecitabine] | 102 |
| CCCOc1ccccc1-c1nc2[nH][nH]nc-2c(=O)n1 [Zaprinast] | 100.3 ± 0.47 |
| CC(=O)SCC(Cc1ccccc1)C(=O)NCC(=O)OCc1ccccc1 (stereo not given) [Racecadotril] | 103 |
| O=C1NC(=O)c2c1c1c3ccccc3[nH]c1n1cncc21 [Isogranulatimide] | 87.7 |

| Structure (SMILES) | cell number |
| --- | --- |
| Cc1cc2nc3c(=O)[nH]c(=O)nc-3n(C)c2cc1C=O | 99.8 |
| CCN1CCCC1CNC(=O)c1cc(S(N)(=O)=O)ccc1OC (racemic) | 106 |
| C=C(c1ccc(C(=O)O)cc1)c1cc2c(cc1C)C(C)(C)CCC2(C)C [Bexarotene] | 104 |
| CC(=O)C1(O)CCC2C3CCC4=CC(=O)CCC4(C)C3CCC21C (stereo not given) [17- Hydroxyprogesterone] | 104 |
| CS(=O)(=O)c1ccc(-c2cc(Br)sc2-c2ccc(F)cc2)cc1 | 99.9 |
| CC(=O)O.O=C(O)c1ccc2c3c1cccc3c(=O)n1c3ccccc3nc21 | 99.7 |
| CS(=O)(=O)O.Cc1ccc(NC(=O)c2ccc(CN3CCN(C)CC3)cc2)cc1Nc1nccc(-c2cccnc2)n1 [Imatinib] | 93.4 |
| C=CC(C)(O)CCC1C(C)(O)CCC2C(C)(C)CCCC21C (stereo not given) [Sclareol] | 105 |
| CCC=CCC=CCC=CCC=CCC=CCCCC(=O)O | 98 |
| CC(=O)Oc1ccccc1C(=O)O [Acetylsalicylic Acid] | 101 |
| COc1cc(C2Oc3cc(C4Oc5cc(O)cc(O)c5C(=O)C4O)ccc3OC2CO)ccc1O (stereo not given) [Silybine] | 100 |
| O=C1NC(=O)C(c2cnc3ccccn23)=C1c1cn2c3c(cc(F)cc13)CN(C(=O)N1CCCCC1)CC2 | 66.9 |
| CC(C)(CO)C(O)C(=O)NCCC(=O)O (stereo not given) [Pantothenic acid] | 104 |
| C=C1CC2C3C=C(C)C4=CC(=O)CCC4(C)C3CCC2(C)C1(OC(C)=O)C(C)=O (stereo not given) [Melengestrol Acetate] | 102 |
| NC1CCN(c2c(F)cc3c(=O)c(C(=O)O)cn(C4CC4)c3c2Cl)C1 (stereo not given) [Clinafloxacin] | 103 |
| C=C1C(=O)OC2C1CCC(C)=CCCC1(C)OC21 (stereo not given) [Parthenolide] | 65.2 ± 7.3 |
| Cc1ncc([N+](=O)[O-])n1CCO [Metronidazole] | 102 |
| CCCCCC#CCC#CCC#CCC#CCCCC(=O)O [5,8,11,14-Eicosatetraynoic acid] | 105 |
| Nc1ccn(C2CCC(CO)O2)c(=O)n1 (stereo not given) [2',3'-dideoxycytidine] | 99.7 |
| CCCCCC(O)C=CC=CCCCCCCCCCC(=O)O (stereo not given) | 99.4 |
